Reference: PubChem BioAssay (Tox21)
Calls of active or inactive are those of the source. Entries that show only a call come without a potency. Calls follow the shape of the dose curve; as a rule, active = well fitted activation curve with a large enough effect in the repeat runs; inconclusive = weak or mixed curves; inactive = flat fitted curve, though single readings scatter.

Target: KiSS-1 receptor (Homo sapiens) (UniProt Q969F8)
Assay: Human kisspeptin (KISS1R) small molecule agonists, calcium flux assay in KISS1R-HEK293 cells (AID 1920064)
In short: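 Intracellular calcium mobilization in KISS1R-HEK293 cells was recorded by fluorescence (Ex/Em 480/540) for 3 min following compound addition to cells pre-loaded 1 h with calcium dye.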

Chain of KiSS-1 receptor (Homo sapiens) (Q969F8 whole entry, looked up): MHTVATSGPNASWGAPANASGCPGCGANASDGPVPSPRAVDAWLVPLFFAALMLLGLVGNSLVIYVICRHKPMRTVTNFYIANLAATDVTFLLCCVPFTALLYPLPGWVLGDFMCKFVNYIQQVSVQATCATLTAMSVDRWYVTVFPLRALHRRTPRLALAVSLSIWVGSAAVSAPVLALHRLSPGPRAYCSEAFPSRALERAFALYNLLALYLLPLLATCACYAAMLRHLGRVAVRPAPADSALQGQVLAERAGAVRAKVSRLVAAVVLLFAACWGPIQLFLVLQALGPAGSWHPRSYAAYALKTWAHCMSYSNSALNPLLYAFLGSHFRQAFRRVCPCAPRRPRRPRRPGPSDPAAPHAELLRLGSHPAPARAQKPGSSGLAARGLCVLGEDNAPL

Compound | Potency
COP(=O)(OC)C(O)C(Cl)(Cl)Cl (stereo unspecified) | inactive
CNC(=O)O/N=C/C(C)(C)S(C)(=O)=O | inactive
Cc1cc(C)cc(C)c1 | inactive
[O-][Cl+2]([O-])O | inactive
[N-]=[N+]=[N-] | inactive
CCC[N+]1(C)CCCCC1 | inactive
CN(C)c1nc(=O)n(C2CCCCC2)c(=O)n1C | inactive
O=S(=O)(O)OOS(=O)(=O)O | inactive
Oc1ccc(Cl)cc1Cc1ccccc1 | inactive
CCCCc1c(C)nc(NCC)[nH]c1=O | inactive
CCCCCCCCCCCCCCn1cc[n+](C)c1 | inactive
Cc1ccc2ccccc2c1 | inactive
C=CCN1C[C@H](C)N([C@H](c2ccc(C(=O)N(CC)CC)cc2)c2cccc(OC)c2)C[C@H]1C | inactive
[P]#[In] | inactive
O=c1nc(O)n(Cl)c(=O)n1Cl | inactive
C=CCO | inactive
N#Cc1nn(-c2c(Cl)cc(C(F)(F)F)cc2Cl)c(N)c1S(=O)C(F)(F)F (stereo unspecified) | inactive
COc1ccc(N)cc1 | inactive
C=CC(=O)NC(C)(C)CC(C)=O | inactive
Nc1ccncc1 | inactive
O=P1(N(CCCl)CCCl)NCCCO1 (stereo unspecified) | inactive
CC(C)OC(=O)Nc1cccc(Cl)c1 | inactive

Compound | Potency
CCCC[N+]1(C)CCCC1 (tested in a mixture with another compound) | inactive
CC(C=O)Cc1ccc2c(c1)OCO2 (stereo unspecified) | inactive
Nc1ccc(Oc2ccc(N)cc2)cc1 | inactive
O=Cc1ccc(Cl)cc1Cl | inactive
O=C(Cl)OCCOCCOC(=O)Cl | inactive
O=C(O)C1C2CCC(O2)C1C(=O)O (stereo unspecified) | inactive
CCC(C)Cl (stereo unspecified) | inactive
CCC(=O)O[C@@H]1C=C2CCC3C(CCC4(C)C3CC[C@@H]4OC(=O)CC)C2CC1 (stereo partly specified) | inactive
CCC(=O)Nc1ccc(Cl)c(Cl)c1 | inactive
CC(C)(C)C(O)(CCc1ccc(Cl)cc1)Cn1cncn1 (stereo unspecified) | inactive
Cc1cnc(C2=NC(C)(C(C)C)C(=O)N2)c(C(=O)O)c1 (stereo unspecified) | inactive
Nc1cccc(Cl)c1 | inactive
CCCCCCCCCC(CC)c1ccc(S(=O)(=O)O)cc1 (stereo unspecified) | inactive
O=C=NC1CCCCC1 | inactive
O=C(O)C(F)(F)C(F)(F)C(F)(F)C(F)(F)C(F)(F)C(F)(F)C(F)(F)C(F)(F)C(F)(F)C(F)(F)F | inactive
CC(C)(C)CC(C)(C)c1ccc(O)cc1 | inactive
ClC(Cl)=C(c1ccc(Cl)cc1)c1ccc(Cl)cc1 | inactive
O=[N+]([O-])c1c(Cl)c(Cl)c(Cl)c(Cl)c1Cl | inactive
Cc1ncc2n1-c1ccc(Cl)cc1C(c1ccccc1F)=NC2 | inactive
CCCCC(C#N)(Cn1cncn1)c1ccc(Cl)cc1 (stereo unspecified) | inactive
O=NN1CCCCCCC1 | inactive
ClC1(Cl)C2(Cl)C3(Cl)C4(Cl)C(Cl)(Cl)C5(Cl)C3(Cl)C1(Cl)C5(Cl)C24Cl (stereo unspecified) | inactive

Compound | Potency
CC(NC(C)(C)C)C(=O)c1cccc(Cl)c1 (stereo unspecified) | inactive
Nc1ccccc1 | inactive
CCC1(CC)C(=O)C=CNC1=O | inactive
Clc1ccc(C(Cl)(Cl)Cl)cn1 | inactive
S=C1NCCN1 | inactive
Nc1ccc(-c2ccccc2)cc1 | inactive
S=c1[nH]c2ccccc2[nH]1 | inactive
CCC[CH2][Sn]([Cl])([Cl])[Cl] | inactive
c1cc2c(c(N3CCNCC3)c1)OCCO2 | inactive
[O]=[Cr][O][Cr]=[O] | inactive
OC(O)C(Cl)(Cl)Cl | inactive
Cc1ccc([N+](=O)[O-])cc1 | inactive
Nc1nc(N)nc(Cl)n1 | inactive
CNC | inactive
O=NN1CCCCC1 | inactive
CC12CC1(C)C(=O)N(c1cc(Cl)cc(Cl)c1)C2=O (stereo unspecified) | inactive
Brc1ccc(Br)cc1 | inactive
CCNc1nc(Cl)nc(NC(C)(C)C#N)n1 | inactive
Nc1ccc([N+](=O)[O-])cc1N | inactive
Clc1ccc(Cl)c(Cl)c1 | inactive
CCSC(=O)N1CCCCCC1 | inactive
C[C@@H]1CN(C2CCC(C#N)(c3ccc(F)cc3)CC2)CC[C@]1(C(=O)O)c1ccccc1 (stereo partly specified) | inactive
